Growth data for 39 compounds are collected here from PubChem BioAssay (NCI).

The panel holds about 83,000 compounds, 20% with a hit somewhere; the sample as a whole holds those more often.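 The test compound was applied at a single concentration to cells in 96-well plates for 48 hours, and percent growth was recorded.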 A number with no mark means an inactive call. Calls of active or inactive are those of the source. Rule for the calls: active = growth percent below 10; inactive = the rest.

For the first assay, the system named is OVCAR-4 ovarian. Description: NCI-60 one-dose screen, 48 h (100 = growth as untreated, 0 = no growth, -100 = all killed). Particulars: 10 µM unless noted.
On to `Oc1ccc(CSc2nnc(-c3ccccc3)n2-c2ccccc2)c2cccnc12`, for which the growth was 15.8%.

For `Cc1ccc(NC(=O)c2ccc(CN3CCN(C)CC3)c(C(F)(F)F)c2)cc1Oc1ccc(-c2[nH]nc3ncnc(N)c23)cc1`, the growth was 90.7%.

As for `CC(c1ccccc1)N1C(=O)/C(=C/c2csc(C#N)n2)SC1=S` (configuration not stated), the growth was 98.1%. Regarding `O=C(COc1ccc(C2SCC(=O)N2c2ccc(F)cc2)cc1)c1ccccc1` (configuration not stated), the growth is 110%. On to `COc1ccc(-c2nnc(SCc3ccc(O)c4ncccc34)o2)cc1`, for which the growth was 24.5%.

As for `O=c1[nH]c(CNc2ccc(NCc3c(-c4ccccc4)no[n+]3[O-])cc2)nc2c1cnn2-c1ccccc1`, the growth is 64.3%. Still for that read-out and setting: next, `COc1ccc(N)cc1C(=O)Nc1cccc(-c2cc(=O)c3c(OC)c(OC)c(OC)cc3o2)c1`: 81.5%; `CCCC(=O)NC(c1cccnc1)c1cc(C(C)=O)c2cccnc2c1O` (configuration not stated): 19.6%.

The subject of a further assay is SK-OV-3 ovarian. The description is as above. Particulars: 10 µM unless noted.
In the case of `ClC(Cl)c1nc(-c2cccs2)n2nc(-c3ccccc3)cc2n1`, the growth was 20.2%. `O=C(COc1ccc(C2SCC(=O)N2c2ccccc2)cc1)c1ccccc1` (configuration not stated): the growth is 111%. `c1ccc(-c2n(Cc3ccc4ccccc4c3)c3c4ccccc4c4ccccc4c3[n+]2Cc2ccc3ccccc3c2)cc1`: the growth was -84.5% (active). Take `O=C1[C@@H]2Cc3c([nH]c4ccccc34)[C@H](c3c(Cl)cccc3Cl)N2C(=O)CN1C1CCN(Cc2c(F)cccc2F)CC1`: the growth is 96.8%. Still for that read-out and setting: under `NCCN1CCN(c2nc(-c3ccccc3)nc3nc(-c4ccccc4)oc23)CC1` stands 100%; under `C/C(=C(/C)C1CC1CCN(C(=O)c1ccccn1)S(=O)(=O)c1ccc(C)cc1)C1CCCCC1` (configuration not stated), 101%; under `Cc1nn(-c2ccccc2)cc1/C=N/Nc1nc(Nc2ccccc2)nc(Nc2ccc(S(N)(=O)=O)cc2)n1`, 50.5%. For the compound `Brc1cccc(/C=N/Nc2nc(N/N=C/c3cccc(Br)c3)nc(N3CCOCC3)n2)c1`, the growth is 92.9%. Turning to `COc1cc(/C=C2\SC(=O)NC2=O)ccc1OCC(=O)Nc1ccc(C(=O)/C=C/c2cc3ccccc3nc2Cl)cc1`, the growth is 104%. On the same count and under the same terms, under `O=c1oc2ccc(-c3ccc(F)cc3F)cc2c(=O)n1-c1ccc(F)c(F)c1` stands 6.15% (active). Turning to `CC[C@@](C)(NC(=O)C(C)(C)NC(=O)[C@@H](NC(=O)[C@@H]1CCCN1C(=O)C(C)(C)NC(=O)[C@H](CC(C)C)NC(=O)CNC(=O)C(C)(C)NC(=O)[C@@H](NC(=O)C(C)(C)NC(=O)[C@H](CCC(N)=O)NC(=O)[C@H](C)NC(=O)C(C)(C)NC(=O)[C@H](C)NC(=O)C(C)(C)NC(=O)[C@@H]1CCCN1C(=O)C(C)(C)NC(C)=O)C(C)C)C(C)C)C(=O)N[C@@H](CCC(N)=O)C(=O)N[C@@H](CCC(N)=O)C(=O)N[C@H](CO)Cc1ccccc1`, the growth was 31.3% [4.25 µM].

Take `O=C(/C=C/c1cn(-c2ccccc2)nc1-c1ccc(Cl)cc1)c1cc2ccccc2oc1=O`: the growth was 92.7%. Still for that read-out and setting: next, `CCN1C(=O)N(CC)C2SC(N/N=C/c3ccc(OC)cc3)=NC21` (configuration not stated): 62.4%. The same measure, in the same setting: next, `O=C(O)c1ccc(-n2cc(CNc3ccc(F)cc3)c(-c3ccc(C(F)(F)F)cc3)n2)cc1`: 95.2%. Still for that read-out and setting: under `COc1cc(/C=C/C(=O)c2ccc(NC(=O)COc3cccc4cccnc34)cc2)cc(OC)c1OC` stands 118%; under `COc1cc(CNC(=O)Cc2ccccc2[N+](=O)[O-])ccc1OCC(=O)NO`, 107%.

In the case of `Oc1ccc(CSc2nnc(-c3cnccn3)o2)c2cccnc12`, the growth was 9.11% (active). Take `O=C(NCCCNc1cc(-c2cn(-c3ccccc3)nc2-c2cccc(O)c2)ccn1)Nc1ccc(F)cc1`: the growth is 31.5%. Still for that read-out and setting: next, `COc1ccc(-c2nn(-c3ccccc3)cc2/C=C/C(=O)c2ccc(NC(=O)CCCCCCC(=O)NO)cc2)cc1`: 91.7%; `O=C1[C@H]2Cc3c([nH]c4ccccc34)[C@@H](c3c(Cl)cccc3Cl)N2C(=O)CN1C1CCN(Cc2ccccc2)CC1`: 115%. On the same count and under the same terms, under `COc1cccc(/C=C/C(=O)c2ccc(NC(=O)COc3cccc4cccnc34)cc2)c1` stands 104%. For `CCCC(=O)NC(c1cccnc1)c1cc(Cl)c2cccnc2c1O` (configuration not stated), the growth is 44.4%.

For `C/C(=N/Nc1nc(N/N=C(/C)c2ccc([N+](=O)[O-])cc2)nc(N2CCOCC2)n1)c1ccc([N+](=O)[O-])cc1`, the growth is 113%. Turning to `Oc1ccc(CSc2nnc(-c3cnccn3)n2-c2ccccc2)c2cccnc12`, the growth was 21.1%. For the compound `CCOC(=O)C1=C(C)Nc2nc3ccccc3n2C1c1ccccc1` (configuration not stated), the growth was 113%. `Oc1ccc(CSc2nnc(-c3ccc(Br)cc3)o2)c2cccnc12`: the growth is 50.2%. Take `CNC(=O)c1cc(N2CCc3cc(NC(=O)Nc4ccc(Cl)c(Cl)c4)ccc32)ccn1`: the growth was 88.8%. The same measure, in the same setting: next, `COc1cc2cc(Oc3ccc(NC(=O)Nc4cc(C(F)(F)F)cc(C(F)(F)F)c4)cc3)c(C)nc2cc1OCCN(C)C`: 113%; `Cc1cc(O)c(=O)cc2c1C[C@H]1CC(C)(C)/C=C/C[C@]3(C)Oc4cc(=O)c(O)cc(C)c4C[C@H]3C[C@H](O)[C@@]1(C)O2`: -14.3% (active).

As to `COc1ccc(-c2nnc(SCc3ccc(O)c4ncccc34)n2-c2ccccc2)cc1`, the growth was 12.5%. The same measure, in the same setting: under `O=C(CCCCCCN1CC(=O)N2[C@@H](c3ccc(Cl)c(F)c3)c3[nH]c4ccccc4c3C[C@H]2C1=O)NO` stands 81.8%.

On to `Oc1ccc(CSc2nnc(-c3ccccc3)n2-c2ccccc2)c2cccnc12`, for which the growth was 9.62% (active). On to `Cc1ccc(NC(=O)c2ccc(CN3CCN(C)CC3)c(C(F)(F)F)c2)cc1Oc1ccc(-c2[nH]nc3ncnc(N)c23)cc1`, for which the growth was 97%. With `CC(c1ccccc1)N1C(=O)/C(=C/c2csc(C#N)n2)SC1=S` (configuration not stated), the growth is 108%. With `O=C(COc1ccc(C2SCC(=O)N2c2ccc(F)cc2)cc1)c1ccccc1` (configuration not stated), the growth was 112%. In the case of `COc1ccc(-c2nnc(SCc3ccc(O)c4ncccc34)o2)cc1`, the growth was 51.7%.

Consider `O=c1[nH]c(CNc2ccc(NCc3c(-c4ccccc4)no[n+]3[O-])cc2)nc2c1cnn2-c1ccccc1`, for which the growth is 102%. On to `COc1ccc(N)cc1C(=O)Nc1cccc(-c2cc(=O)c3c(OC)c(OC)c(OC)cc3o2)c1`, for which the growth is 119%. Same read-out and setting: under `CCCC(=O)NC(c1cccnc1)c1cc(C(C)=O)c2cccnc2c1O` (configuration not stated) stands 31.9%.
